# Screens from PubChem BioAssay.
# This is a sample that favours compounds with a hit; in the whole collection about 2.3% have one here.
# CHRM1 PAM – positive allosteric modulators of human M1 muscarinic receptor; CHO-K1 hM1, Fluo-8 calcium fluorescence, ACh EC20; 0% = ACh EC20, 100% = maximal ACh; activation, % at 3 µM; actives 0.088% (n = 360,000); in the data active = activation above about 19%, passing the limit was not always enough
# Target sequence (P11229 whole entry, looked up): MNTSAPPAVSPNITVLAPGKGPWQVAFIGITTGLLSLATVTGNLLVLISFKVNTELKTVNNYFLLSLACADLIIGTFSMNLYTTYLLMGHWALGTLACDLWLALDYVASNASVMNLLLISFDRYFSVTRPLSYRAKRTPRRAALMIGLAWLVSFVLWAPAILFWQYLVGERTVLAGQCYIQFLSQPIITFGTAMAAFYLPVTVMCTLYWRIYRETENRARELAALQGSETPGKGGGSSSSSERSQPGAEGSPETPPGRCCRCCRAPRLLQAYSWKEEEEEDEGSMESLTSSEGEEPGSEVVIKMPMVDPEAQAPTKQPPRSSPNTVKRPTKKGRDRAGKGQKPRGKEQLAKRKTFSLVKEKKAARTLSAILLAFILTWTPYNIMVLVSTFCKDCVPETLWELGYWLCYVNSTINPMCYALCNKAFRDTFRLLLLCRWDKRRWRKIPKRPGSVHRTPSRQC
# CHO-K1 Ca antag – nonselective inhibitor or artifact in parental CHO-K1 cells; ATP-induced calcium, Fluo-8 fluorescence; inhibition, % at 3 µM; actives 0.6% (n = 360,000); AID 602250;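 active = inhibition above a per-plate cutoff, the plate's mean sample inhibition plus 3 SD, cut at about 24% in these data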
# CHO-K1 Ca ag – nonselective activator or artifact in parental CHO-K1 cells | Fluo-8 calcium fluorescence; scaled to maximal ATP response, vehicle zero | activation, % at 3 µM | actives 0.48% (n = 360,000); in the data active = activation above about 15%;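 note: untransfected CHO-K1 host cells lacking M1 receptor as counterscreen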
# CHRM1 agonist – activates human CHRM1 receptor. CHO-K1 hM1, Fluo-8 calcium fluorescence, agonist mode; 0% DMSO, 100% acetylcholine EC100. activation, % at 3 µM. actives 0.33% (n = 360,000). P11229. AID 588814;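 active = activation above the run's mean compound activation plus 3 SD, cut at about 16% in these data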;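 note: peak over basal fluorescence ratio within a 140 s kinetic read after compound addition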
# CHRM1 antagonist – antagonists of human M1 muscarinic receptor | actives 1.3% (n = 360,000) | P11229 | inhibition, % at 3 µM | CHO-K1 hM1, Fluo-8 calcium fluorescence, ACh EC80 antagonist;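 active = percent inhibition above its own plate's cutoff, namely the mean of that plate's compound wells plus 3 SD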;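 note: peak over basal fluorescence ratio during 140 s after agonist addition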
# M1 PAM parental – M1 PAM counterscreen hit in parental CHO-K1 cells; ATP EC20, Fluo-8 calcium fluorescence; 0% at ATP EC20, 100% at ATP max; activation, % at 3 µM; AID 602247; actives 0.02% (n = 360,000);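 active = activation above the run cutoff, the mean activation of all test compounds plus 3 SD, cut at about 40% in these data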;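 note: peak over basal fluorescence ratio in a 140 s read after ATP addition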
# Hits are given with their value; – = inactive.
SMILES,CHRM1 PAM,CHO-K1 Ca antag,CHO-K1 Ca ag,CHRM1 agonist,CHRM1 antagonist,M1 PAM parental
CC(=O)c1ccc(NC(=S)N(CCCN(C)C)Cc2ccccc2)cc1,–,–,–,–,44,–
C[C@H](NC(=O)c1ccco1)C(=O)NNC(=O)COc1cccc(C(F)(F)F)c1,–,–,–,–,–,–
Cc1cccc(C)c1Nc1nc2ccccc2o1,–,25,–,–,–,–
CCCCN(C(C)=O)c1c(CC)nc2ccc(C(=O)Nc3cccc(OCC(=O)N(C)C)c3)cn12,–,–,–,–,–,–
Fc1ccc(-n2nnnc2-c2cnc(-c3cccs3)nc2C(F)(F)F)cc1,–,–,–,–,57.5,–
COc1ccc(C)cc1-n1nnnc1SCC(=O)NC1CCS(=O)(=O)C1 (stereo not drawn),–,–,–,–,–,–
CCOc1ccccc1N1CCN(CC(=O)NC(C)c2ccccc2)CC1 (stereo not drawn),–,–,–,–,–,–
COCc1cc(C)nc(OCC(=O)N/N=C/c2ccc(-c3cc([N+](=O)[O-])ccc3Cl)o2)c1C#N,–,–,–,–,–,–
COc1ccccc1NC(=O)CN(c1ccccc1)S(=O)(=O)c1ccccc1,–,–,–,–,–,–
CSc1ncc(C(=O)Nc2ccccc2)cn1,–,–,–,–,–,–
O=Cc1ccc(OCc2nnsc2Cl)cc1,–,–,–,–,–,–
O=S(=O)(c1ccc2ccccc2c1)N1CCN(C(=S)Nc2ccccc2F)CC1,–,–,–,–,–,–
O=C(CN1C(=O)NC2(CCCc3ccccc32)C1=O)NCC(F)(F)F (stereo not drawn),–,–,–,–,–,–
COc1cccc(N2CCN(CC(=O)Nc3ccccc3C(=O)NCCc3ccccc3)CC2)c1,–,–,–,–,–,–
COc1ccc(CCNS(=O)(=O)c2ccc3c(c2)oc(=O)n3C)cc1OC,–,–,–,–,–,–
Cc1onc(-c2ccccc2)c1C(=O)NNC(=S)NC(=O)c1ccc(Cl)cc1Cl,–,–,26,90,–,–
C[C@@H](NC(=O)c1nc[nH]c1C(=O)NCC(=O)OCc1ccccc1)c1ccccc1,–,–,–,–,33.0,–
Cc1ccc(N2C(=O)C(CN3CCCC3)C2c2ccccc2)cc1 (stereo not drawn),–,–,–,–,25,–
N=C1/C(=C\c2coc3ccc(O)cc3c2=O)C(=O)N=C2SC=CN12,–,–,33.0,25.3,–,–
CCCC(=O)Nc1ccc(NC(=O)c2ccccc2Cl)nc1,–,23.7,–,–,–,–
COCc1ccc(CN2CCCC(C(=O)Nc3ccc(-c4cscn4)cc3)C2)o1 (stereo not drawn),–,–,–,–,–,–
Cc1sc2ncn(CC(=O)NCC3COc4ccccc4O3)c(=O)c2c1S(=O)(=O)N1CCCCC1 (stereo not drawn),–,–,–,–,–,–
COc1cc(/C=C2\CC/C(=C\c3ccc(OCCO)c(OC)c3)C2=O)ccc1OCCO,–,–,30.6,32.4,–,–
CCc1nn2cc(C(=O)c3cc(Cl)ccc3O)cnc2c1-c1ccc(F)cc1,–,–,–,–,43.0,–
Cc1ccc(Sc2c([N+](=O)[O-])c(C)nn2C)cc1,–,–,–,–,87.9,–
SMILES,CHRM1 PAM,CHO-K1 Ca antag,CHO-K1 Ca ag,CHRM1 agonist,CHRM1 antagonist,M1 PAM parental
COc1ccc(/C=N/n2nnnc2N)c(OC)c1,–,–,–,–,38.3,–
CN=c1scc(-c2ccc(F)cc2)n1/N=C/c1ccc(O)c(O)c1,–,–,–,–,–,–
Cn1c2ccccc2c2cc(/C=N/NC(=O)c3cc(O)cc(O)c3)ccc21,–,–,–,–,–,–
CCN(CC)c1ccc(/C=C(/C#N)c2nc3ccccc3[nH]2)c(OC(C)C)c1,–,–,–,55.2,63.7,–
Cc1ccc(S(=O)(=O)Nc2ccc3c(c2)nc(CCN2CCN(c4ccccn4)CC2)n3C)cc1,–,–,–,–,79,–
CCOC(=O)N1CCN(CC(O)COc2ccc(OC)cc2C(C)(C)C)CC1 (stereo not drawn),–,–,–,–,–,–
COc1ccc(C2=Nn3c(C)nnc3SC2)cc1,–,–,–,–,–,–
Cc1ccc(OCC(=O)Nc2ccncc2)c(C)c1,–,29,–,–,–,–
Nc1ncnc2c1ncn2C1CCCO1 (stereo not drawn),–,–,–,20,–,–
CN1C[C@@H]2C(c3ccccc3)C3(c4cccnc4)CC2(C3)[C@H]1c1ccccc1 (stereo partly drawn),–,–,–,–,97,–
Cc1c(C(C)NC(=O)c2cc(COc3cccc4cnccc34)on2)cnn1C (stereo not drawn),–,–,15.8,–,–,–
c1ccc(-c2nc3ccccc3[nH]2)nc1,–,–,–,–,–,–
Cc1cc(NC(=O)NC(C(F)(F)F)C(F)(F)F)no1,–,–,–,–,–,–
C=CCc1cc(Cl)ccc1OCCN(C)C,–,–,–,–,25,–
CN(C)c1ccc(/C=C2\Oc3ccc(C#Cc4cccc(N)c4)cc3C2=O)cc1,–,–,–,28.7,35.1,–
O=C1CC(c2ccc(F)cc2)CC(O)=C1C=NCCN1CCNCC1 (stereo not drawn),–,–,–,–,–,–
Cc1ccc(-n2nc3c(c2NC(=O)c2ccc(S(=O)(=O)N4CCOCC4)cc2)CSC3)c(C)c1,–,–,–,–,–,–
COc1nccnc1NS(=O)(=O)c1ccc(NC(=O)c2ccc(F)cc2)cc1,29,–,–,–,–,–
CC(NC(=O)NCCCC(=O)O)(C(F)(F)F)C(F)(F)F,–,25,–,–,–,–
N#CC1=C(N)SC(N)=C(C#N)C1CCc1ccccc1,–,29,–,–,–,–
CCOC(=O)C1=C(C)N(C)C(=O)NC1c1cc2c(cc1[N+](=O)[O-])OCO2 (stereo not drawn),–,–,–,–,–,–
Cc1ccc(OC(C)C(=O)OCC(=O)Nc2sccc2C(N)=O)cc1 (stereo not drawn),–,–,15.3,–,–,–
CCOc1ccc(NC(=O)COC(=O)C23CC4CC(CC(C4)C2)C3)c([N+](=O)[O-])c1,–,–,–,–,–,–
CC(C)(C)NC(=O)C(c1ccco1)N(Cc1ccc2c(c1)OCO2)C(=O)c1snc(C(N)=O)c1N (stereo not drawn),–,–,–,–,–,–
O=C(CC1Nc2ccccc2NC1=O)Nc1ccc2c(c1)OCO2 (stereo not drawn),–,28,–,–,–,–
CC(=O)NS(=O)(=O)c1ccc(NC(=O)c2ccc(S(=O)(=O)N3CCCC3)cc2)cc1,–,–,–,–,–,–
O=c1oc2cc(O)ccc2cc1S(=O)(=O)c1ccccc1,–,–,–,–,–,–
